Records with an inconclusive call do not appear. Active and inactive are the calls of the source. Unless noted, calls follow the shape of the dose curve; as a rule, active = well fitted curve in the direction sought with a large enough effect in the repeat runs; inconclusive = weak or mixed curves; inactive = no such curve, though single readings can be large; an effect the other way counts as inactive or inconclusive.
Key:
[1] = qHTS assay to identify small molecule agonists of the vitamin D receptor (VDR) signaling pathway - cell viability counter screen (AID 743224); also: series mostly up to about 63 µM; nearly all actives have a fitted effect of over 50% in size
Procedure, shortened: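 Cells: VDR-bla, 2,000/well, settled 4 h. Treatment: compounds in DMSO, 16 h, 37C/5% CO2. Readout: CellTiter-Glo luminescence after 30 min RT.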

[2] = qHTS assay to identify small molecule antagonists of the vitamin D receptor (VDR) signaling pathway - cell viability counter screen (AID 743225); also: nearly all actives have a fitted effect of over 50% in size
Procedure, shortened: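 Parallel cytotoxicity test: VDR-UAS-bla HEK 293T, 3 nM (final) 1-alpha,25-dihydroxyvitamin D3 with test compound, 16 h, 37C. Endpoint is CellTiter-Glo luminescence in the same wells.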

[3] = qHTS assay to identify small molecule agonists of the NFkB signaling pathway (AID 1159509; active = well fitted curve in the direction sought with a large enough effect in the signal ratio in the repeat runs, not every such curve was filed as active; the % refers to the signal ratio; also: series mostly up to about 61 µM)
Procedure, shortened: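 Pathway activation was measured in ME-180 cells stably expressing beta-lactamase under NF-kB response element control. Substrate cleavage was read as the 460/530 nm emission shift after 5 hr compound incubation.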

[4] = qHTS assay to identify small molecule agonists of the NFkB signaling pathway - cell viability counter screen (AID 1159515; calls by dose curve; also: series mostly up to about 61 µM; nearly all actives have a fitted effect of over 55% in size)
Procedure, shortened: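 Cells are seeded (2,000 NFkB-bla ME-180 per well), rested overnight, and dosed with DMSO-dissolved compounds for 5 hr at 37 C. Viability is then read by CellTiter-Glo luminescence after 30 min at room temperature.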

[5] = qHTS assay to identify small molecule agonists of the endoplasmic reticulum stress response signaling pathway (AID 1159516; active = well fitted activation curve with a large enough effect in the signal ratio in the repeat runs, not every such curve was filed as active; the % refers to the signal ratio)
Procedure, shortened: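 Cells are seeded at 1,500 per well and incubated overnight. Compounds in DMSO are added for 5 hr at 37 C, then beta-lactamase FRET substrate for 2 hr at room temperature, and fluorescence at 460 and 530 nm is measured.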

[6] = qHTS assay to identify small molecule agonists of the endoplasmic reticulum stress response signaling pathway - cell viability counter screen (AID 1159517; calls by dose curve;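 also: HeLa cells carrying an ER stress response element beta-lactamase reporter; series mostly up to about 61 µM; nearly all actives have a fitted effect of over 50% in size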)
Procedure, shortened: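 In parallel with the ESRE reporter read, cytotoxicity was scored by CellTiter-Glo luminescence (30 min, room temperature) on HeLa ESRE-bla cells dosed for 5 hr.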

[7] = qHTS assay to identify small molecule antagonists of the retinoid-related orphan receptor gamma (ROR-gamma) signaling pathway - cell viability counter screen (AID 1159520); also: nearly all actives have a fitted effect of over 50% in size
Procedure, shortened: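 Tet-on ROR gamma CHO cells were given compounds for 2 hr, then doxycycline hyclate at 1 uM final, and incubated 16 hr at 37 C. Viability was measured as ATP content by CellTiter-Glo luminescence.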

[8] = target: Nuclear receptor ROR-gamma (Homo sapiens) (UniProt P51449); assay: qHTS assay to identify small molecule antagonists of the retinoid-related orphan receptor gamma (ROR-gamma) signaling pathway (AID 1159521)
Procedure, shortened: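 Decreased RORE-driven luciferase luminescence indicates antagonism. Tet-on RORγ CHO cells received compound, then 1 uM final doxycycline 2 h later; signal read after 16 h incubation.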

[9] = qHTS assay to identify small molecule agonists of the AP-1 signaling pathway - cell viability counter screen (AID 1159525; calls by dose curve; also: nearly all actives have a fitted effect of over 55% in size)
Procedure, shortened: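 Same-well cytotoxicity counter screen of the Tox21 10K library in ME-180 cells. The readout is ATP-dependent luminescence after 5 h compound treatment. Data are normalised to DMSO and tetra n-octyl ammonium bromide controls.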

[10] = qHTS assay to identify small molecule agonists of the AP-1 signaling pathway (AID 1159526; calls by dose curve)
[11] = target: Retinoic acid receptor RXR-alpha (Homo sapiens) (UniProt P19793); assay: qHTS assay to identify small molecule agonists of the RXR signaling pathway (AID 1159527; calls by dose curve; also: nearly all actives have a fitted effect of over 35% in size)
Sequence of Retinoic acid receptor RXR-alpha (Homo sapiens) (P19793 whole entry, looked up): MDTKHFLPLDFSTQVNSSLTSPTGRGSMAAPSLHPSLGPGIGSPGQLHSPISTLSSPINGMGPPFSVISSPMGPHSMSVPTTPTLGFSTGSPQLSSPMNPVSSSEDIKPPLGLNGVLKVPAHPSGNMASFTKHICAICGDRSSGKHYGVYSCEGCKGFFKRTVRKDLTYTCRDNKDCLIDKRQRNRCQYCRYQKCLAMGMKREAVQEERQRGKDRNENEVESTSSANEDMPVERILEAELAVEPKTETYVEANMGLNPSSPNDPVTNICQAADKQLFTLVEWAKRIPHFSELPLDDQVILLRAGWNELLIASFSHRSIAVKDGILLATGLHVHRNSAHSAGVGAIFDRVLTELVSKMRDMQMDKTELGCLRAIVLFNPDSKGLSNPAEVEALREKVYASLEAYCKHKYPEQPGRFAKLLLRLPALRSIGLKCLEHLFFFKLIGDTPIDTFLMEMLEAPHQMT
Procedure, shortened: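 16 hr incubation of compound-treated RXR-alpha-UAS-bla HEK 293T cells (2% charcoal-stripped FBS, 37 C) preceded a 2 hr room-temperature LiveBLAzer FRET substrate step and blue/green fluorescence measurement.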

[12] = qHTS assay to identify small molecule agonists of the RXR signaling pathway - cell viability counter screen (AID 1159529)
Procedure, shortened: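 In this parallel viability measure, GeneBLAzer RXR-alpha HEK 293T cells (2% charcoal-stripped FBS) were given a 5 hr preincubation, treated with compounds 16 hr at 37 C, and read by CellTiter-Glo luminescence.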

[13] = qHTS assay to identify small molecule antagonists of the retinoic acid receptor (RAR) signaling pathway (AID 1159552; also: nearly all actives have a fitted effect of over 50% in size)
Procedure, shortened: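 C3RL4 RARE-luc cells, overnight plating; retinol 1 uM final added right after compound; 6 hr 37 C; luciferase read at 30 min RT.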

[14] = qHTS assay to identify small molecule agonists of the retinoic acid receptor (RAR) signaling pathway (AID 1159553)
Procedure, shortened: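 Seed C3RL4 reporter cells at 1,000 per well and incubate overnight at 37 C. Add compounds in DMSO, incubate 6 hr. Add luciferase reagent, wait 30 min at room temperature, read luminescence.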

[15] = qHTS assay to identify small molecule antagonists of the retinoid acid receptor (RAR) signaling pathway - cell viability counter screen (AID 1159551); also: nearly all actives have a fitted effect of over 35% in size
Procedure, shortened: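 Cells (C3RL4) are plated, incubated overnight, dosed with compound in DMSO, then given retinol at 1 uM final. After 6 h at 37 C, CellTiter-Glo is added and luminescence read following 30 min at room temperature.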

[16] = qHTS assay to identify small molecule antagonists of the estrogen related receptor (ERR) signaling pathway - cell viability counter screen (AID 1224818); also: series mostly up to about 46 µM
Procedure, shortened: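 ERR cells, 2,000/well; 6 h settle at 37 C/5% CO2; compound pin transfer (DMSO); 17.5 h at 37 C; CellTiter-Fluor, 30 min, fluorescence read.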

[17] = qHTS assay to identify small molecule antagonists of the estrogen related receptor signaling pathway with the pleiotropic PPARgamma coactivator (PGC) cell viability counter screen (AID 1224822;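 also: series mostly up to about 46 µM; viability read after 17.5 h compound exposure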)
Procedure, shortened: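 Multiplexed viability counter screen run in PGC/ERR cells treated with compounds for 17.5 h at 37 C; live-cell protease signal measured by CellTiter-Fluor fluorescence.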

Measured: Potency

COc1ccccc1NC(=O)CC(C)=O
inactive: [1] | [2] | [3] | [4] | [5] | [6] | [7] | [8] | [9] | [10] | [11] | [12] | [13] | [14]

C=CC(=O)NC(C)(C)CS(=O)(=O)O
inactive: [1] | [2] | [3] | [4] | [5] | [6] | [7] | [8] | [9] | [10] | [11] | [12] | [13] | [14]

Cc1c(N(C)CS(=O)(=O)O)c(=O)n(-c2ccccc2)n1C
inactive: [1] | [2] | [3] | [4] | [5] | [6] | [7] | [8] | [9] | [10] | [11] | [12] | [13] | [14]

CCn1cc(C(=O)O)c(=O)c2ccc(C)nc21
inactive: [1] | [2] | [3] | [4] | [5] | [6] | [7] | [8] | [9] | [10] | [11] | [12] | [15] | [13] | [14]

C=C(C)OC(C)=O
inactive: [1] | [2] | [3] | [4] | [5] | [6] | [7] | [8] | [9] | [10] | [11] | [12] | [13] | [14]

COCC(C)N (stereo unspecified)
inactive: [1] | [2] | [3] | [4] | [5] | [6] | [7] | [8] | [9] | [10] | [11] | [12] | [13] | [14]

Cn1cnc2c1c(=O)[nH]c(=O)n2C
inactive: [1] | [2] | [3] | [4] | [5] | [6] | [7] | [8] | [9] | [10] | [11] | [12] | [13] | [14] | [16] | [17]

Source: PubChem BioAssay (Tox21)
